# Assay results from PubChem BioAssay (NCI).
# Compounds without any hit were thinned out: in the full panel of roughly 83,000, 20% have a hit.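 Testing used 96-well plates and a 48-hour single-concentration exposure. Example: -40 means 40% of the starting cells died.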 Active and inactive are the calls of the source. Rule for the calls: active = growth percent below 10; inactive = the rest.
# Tested on: HOP-92 NSCLC
# Experiment: NCI-60 one-dose screen, 48 h (100 = growth as untreated, 0 = no growth, -100 = all killed)
# Conditions: 10 µM
row,Structure (SMILES),growth
1,CC1=N/C(=C\c2ccc(N(C)C)cc2)C(=O)N1CCc1ccc(S(N)(=O)=O)cc1,96.5% (inactive)
2,O=C(Nc1ccc(I)cc1F)c1cc(-c2ccc(F)cc2F)ccc1O,-26.3% (active)
3,C/C(=N\NC(N)=S)c1ccc(Nc2nc(SC(C)C)nc(-c3ccccc3)c2C#N)cc1,-11.1% (active)
4,COc1ccc2c(c1)N=C(C(=O)O)/C2=C/c1sc(Nc2ccc(O)cc2)nc1O,68.3% (inactive)
5,COc1cc(-c2nc3cc(Cl)c(Cl)cc3[nH]2)ccc1OCc1nnc(-c2ccc(Br)cc2)o1,-39.6% (active)
6,Cc1ccc(NC(=O)c2ccc(-n3c(=O)[nH]c4ccccc4c3=O)cc2)cc1,36.5% (inactive)
7,CC(=C(c1ccc(OCCN2CCCCC2)cc1)c1ccc(OCCN2CCCCC2)cc1)c1ccccc1,8.69% (active)
8,CCCCCc1ccc(S(=O)(=O)N(C(C)=O)c2cc(-c3csc(N(C)C(C)=O)n3)ccc2N2CCN(C)CC2)cc1,-2.86% (active)
9,COc1cc2c3c(n(CCCNC(C)C)c(=O)c2cc1OC)-c1nc2c(cc1C3=O)OCO2,66.5% (inactive)
